Data reported in PMC4081100, “A DNA-binding-site landscape and regulatory network analysis for NAC transcription factors in Arabidopsis thaliana”.

Biological target: T1, GST-VND7 NAC domain (Arabidopsis thaliana, UniProt Q9C8W9 9-158)
T1 sequence: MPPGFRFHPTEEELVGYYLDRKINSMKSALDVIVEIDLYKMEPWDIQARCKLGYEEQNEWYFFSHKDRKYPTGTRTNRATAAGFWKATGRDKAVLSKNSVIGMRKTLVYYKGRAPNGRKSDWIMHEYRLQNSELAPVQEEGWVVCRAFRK
Test: universal protein binding microarray (PBM); transcription factors of Arabidopsis thaliana; high values mean tight binding
Conditions: protein: recombinant; tags: GST; chain copies: 2; dsDNA, one strand shown
Method in brief: (§1)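 Each value is a normalised enrichment score (E-score) describing binding. The GST-tagged proteins, NAC-domain, full-length or DNA-binding-domain, were induced in cells (zinc-finger proteins with zinc acetate added) and purified on glutathione–Sepharose 4B. They were applied at 200 to 500 nM final, in duplicate, to double-stranded custom all-10-mer Agilent 4 × 180K arrays, and gapped and ungapped 8-mers were scored.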

In order of rising binding signal:
1. AAATTGAC  0.0875 E-score
2. CTTACTTA  0.106 E-score
3. CGTCAAAC  0.129 E-score
4. CACGAAAG  0.132 E-score
5. AAGTAAGT  0.135 E-score
6. CTTACCCC  0.149 E-score
7. ATTTCCCC  0.153 E-score
8. CTACGTTA  0.164 E-score
9. CAAGGAAA  0.181 E-score
10. AACGTAGA  0.184 E-score
11. ACGCAAGA  0.194 E-score
12. ATGCGTAC  0.21 E-score
13. TGAAGAAA  0.215 E-score
14. ACTAAGTA  0.218 E-score
15. GTAAGTCA  0.232 E-score
16. AACGTAAA  0.248 E-score
17. ACGTCAAA  0.25 E-score
18. AATGCGTG  0.254 E-score
19. AGACGCAA  0.276 E-score
20. ACGTAAAG  0.283 E-score
21. GACGTAAC  0.296 E-score
22. ACGTAAAA  0.344 E-score
23. ACGCAAAG  0.346 E-score
24. AGACGTGA  0.348 E-score
25. CACGCAAG  0.367 E-score
26. GTACGTCA  0.373 E-score
27. TTACGGAA  0.391 E-score
28. ACGTAACG  0.409 E-score
29. TAACGTAA  0.413 E-score
30. ACGTAAGT  0.42 E-score
31. GATACGTA  0.424 E-score
32. ATTACGTG  0.437 E-score
33. GTACGTAA  0.44 E-score
34. ATTACGTA  0.458 E-score
35. AATTACGT  0.46 E-score
36. TCACGCAA  0.462 E-score
37. TTACGTAA  0.481 E-score
38. ACACGCAA  0.482 E-score

Biological target: GST-WRKY1(266-371) (Arabidopsis thaliana, UniProt Q9SI37 266-371)
Sequence (Q9SI37 266-371): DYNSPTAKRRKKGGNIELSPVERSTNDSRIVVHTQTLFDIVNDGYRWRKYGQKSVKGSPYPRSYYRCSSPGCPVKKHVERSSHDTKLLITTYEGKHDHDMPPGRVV
Test: as above
Conditions: protein: recombinant; tags: GST; dsDNA, one strand shown
Method in brief: as §1

In order of rising binding signal:
1. TTACGTAA  0.0521 E-score
2. CTTACCCC  0.0524 E-score
3. ATGCGTAC  0.0545 E-score
4. AGACGCAA  0.0554 E-score
5. ATTACGTA  0.0642 E-score
6. GATACGTA  0.0663 E-score
7. TAACGTAA  0.0682 E-score
8. ACGTAACG  0.078 E-score
9. CTACGTTA  0.0835 E-score
10. CACGAAAG  0.0838 E-score
11. GTACGTAA  0.0843 E-score
12. CACGCAAG  0.0865 E-score
13. AATGCGTG  0.087 E-score
14. CAAGGAAA  0.0889 E-score
15. ACGTAAAA  0.0914 E-score
16. TCACGCAA  0.0966 E-score
17. ACTAAGTA  0.0999 E-score
18. ACGTAAAG  0.103 E-score
19. ACGTAAGT  0.112 E-score
20. ATTTCCCC  0.116 E-score
21. AGACGTGA  0.116 E-score
22. ACGCAAGA  0.123 E-score
23. TTACGGAA  0.126 E-score
24. ATTACGTG  0.127 E-score
25. GACGTAAC  0.152 E-score
26. ACGCAAAG  0.16 E-score
27. AACGTAAA  0.165 E-score
28. ACACGCAA  0.172 E-score
29. AATTACGT  0.185 E-score
30. AAGTAAGT  0.2 E-score
31. TGAAGAAA  0.211 E-score
32. GTACGTCA  0.228 E-score
33. CTTACTTA  0.235 E-score
34. AACGTAGA  0.317 E-score
35. ACGTCAAA  0.421 E-score
36. GTAAGTCA  0.429 E-score
37. CGTCAAAC  0.44 E-score
38. AAATTGAC  0.45 E-score
